Compound activity as filed in PubChem BioAssay.
Most compounds without a hit are left out; they make up all but 1.5% or so of the library.
MEX-5 binding = C. elegans MEX-5 TCR-2 RNA binding activity; Q9XUB2; activity score (negative = inhibition of binding), % at 10 µM; actives 0.38% (n = 300,000); MEX-5/FITC-TCR2 RNA binding, fluorescence polarization; active compounds read low;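 active means inhibition past about -25% in most replicates, and total fluorescence under double the plate's negative control median, limit read from the data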
Bcl-xL primary = inhibitors of human Bcl-xL | actives 0.7% (n = 320,000) | GST-Bcl-xL / FITC-Bim BH3 peptide fluorescence polarization | inhibition, % at 10.9 µM;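 active means inhibition above the mean of all tested compounds plus 3 SD, cutoff set per campaign, cut at about 30% in these data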;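 further: inhibitors lower millipolarization by displacing the labeled peptide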
Target sequence (Q07817 whole entry, looked up): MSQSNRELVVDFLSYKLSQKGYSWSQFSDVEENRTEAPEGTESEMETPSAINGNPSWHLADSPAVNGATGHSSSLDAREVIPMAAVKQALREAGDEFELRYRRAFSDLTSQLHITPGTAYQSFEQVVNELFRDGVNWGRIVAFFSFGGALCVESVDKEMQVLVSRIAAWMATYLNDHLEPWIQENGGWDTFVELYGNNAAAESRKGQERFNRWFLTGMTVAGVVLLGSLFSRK
EBV gp42 inh = blocks Epstein-Barr virus glycoprotein 42 binding; Q1HVG2; Fluorescence polarization binding assay, mP read-out; inhibition, % (tested at 21.74 µM); actives 0.42% (n = 220,000); in the data active means inhibition above about 50%
eLon inh = inhibitors of E. coli Lon protease; P0A9M0; purified E. coli Lon protease, fluorescence polarization; inhibition, % at 7.94 µM; actives 0.42% (n = 360,000); AID 602123; in the data active means inhibition above about 13%, passing the limit was not always enough
MCL1 BIM primary = inhibitors of human MCL1 binding to BIM-BH3 peptide. Q07820. GST-MCL1 / FITC-Bim-BH3 fluorescence polarization. inhibition, % at 10.9 µM. actives 0.68% (n = 320,000);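 active means inhibition above the mean inhibition of all tested compounds plus 3 SD, set per campaign, cut at about 40% in these data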;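 further: higher means more loss of mP so more displacement of Bim peptide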
Target sequence (Q07820 whole entry, looked up): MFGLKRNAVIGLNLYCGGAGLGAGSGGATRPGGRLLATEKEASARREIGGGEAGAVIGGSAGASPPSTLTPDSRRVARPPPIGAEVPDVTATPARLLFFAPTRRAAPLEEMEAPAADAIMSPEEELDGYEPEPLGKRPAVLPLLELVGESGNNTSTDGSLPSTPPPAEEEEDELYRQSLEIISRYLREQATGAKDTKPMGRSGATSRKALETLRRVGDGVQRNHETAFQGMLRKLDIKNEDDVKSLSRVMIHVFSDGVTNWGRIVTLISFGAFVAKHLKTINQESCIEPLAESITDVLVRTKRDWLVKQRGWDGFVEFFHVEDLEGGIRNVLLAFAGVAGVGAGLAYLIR
GLD-1 RNA inh = GLD-1-TGE RNA interaction inhibition (C. elegans); actives 0.44% (n = 320,000); inhibition, % at 5.96 µM; Q17339; purified GLD-1 + fluorescein TGE RNA, fluorescence polarization; AID 2280;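 active means percent inhibition above a per-plate cutoff, the plate mean of test compounds plus 3 SD, cut at about 30% in these data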
Bcl-xL conf = Bcl-xL (human) inhibition, MCL1 counter-screen confirmation; shares compounds with MCL1 BIM primary; GST-Bcl-xL / FITC-Bim BH3 peptide FP binding; inhibition, % at 10.9 µM; actives 54% (n = 1,700); AID 2166;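 active means inhibition above a cutoff equal to the mean inhibition of all tested compounds plus 3 SD, cut at about 30% in these data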
MCL1 inh confirm = confirmation of human MCL1 and BIM-BH3 interaction inhibitors; shares compounds with MCL1 BIM primary; GST-MCL1 / FITC-Bim-BH3 fluorescence polarization; inhibition, % at 10.9 µM; actives 61% (n = 1,700); AID 2168;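 active means inhibition above the average of all tested compounds plus 3 SD, cut at about 40% in these data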
Each line names hits and unclear results; the compound was inactive in the other large screens (follow-up assays come after a bar, where shown); ! = not confirmed by another sample.

Cc1cccc2c3nc4ccccc4nc3n(CCCN3C(=O)c4ccccc4C3=O)c12	EBV gp42 inh 83 (no result: Bcl-xL primary, MCL1 BIM primary, GLD-1 RNA inh)
CC(C)=CCc1c(O)c(CC=C(C)C)c2c(c1O)-c1cc(O)c(O)cc1CC2	MCL1 BIM primary 55.2 (no result: EBV gp42 inh, eLon inh) | Bcl-xL conf 40.8 | MCL1 inh confirm 75.8
CC(C)(C)NC(=O)NC(=O)COC(=O)c1cc[n+]([O-])cc1	none
N#CC1=C(N)SC(N)=C(C#N)C1c1ccoc1	Bcl-xL primary 67.2, MCL1 BIM primary 80.4 (no result: eLon inh) | Bcl-xL conf inactive | MCL1 inh confirm inactive
CCC(C)Sc1cc(C(F)(F)F)c(C(=O)Nc2ccc(Cl)cc2)cn1 (centres undefined)	none
O=C(O)/C=C\c1cc2c(cc1[N+](=O)[O-])OCO2	none
COc1ccc(/C=c2\s/c(=C/C(=O)c3ccc(C)cc3)[nH]c2=O)c(OC)c1	Bcl-xL primary 102.6, MCL1 BIM primary 105.4 | Bcl-xL conf 87.5 | MCL1 inh confirm 97.3
c1ccc(C2Nc3cccc4cccc(c34)N2)cc1	Bcl-xL primary 38.6, MCL1 BIM primary 51.8 (no result: EBV gp42 inh) | Bcl-xL conf 40.1 | MCL1 inh confirm 55.0
Cc1cc2oc(=O)cc(CN3CCCCC3C)c2cc1C(C)C (centres undefined)	none (no result: EBV gp42 inh)
COC(=O)CN(c1ccccc1C)S(C)(=O)=O	MCL1 BIM primary 82.6 | Bcl-xL conf inactive | MCL1 inh confirm inactive
COc1cccc(NC(=O)CSc2nnc(-c3ccco3)c(-c3ccco3)n2)c1	MCL1 BIM primary 49.2 (no result: EBV gp42 inh) | Bcl-xL conf 35.4 | MCL1 inh confirm 64.1
O=C1c2ccccc2C(c2nnnn2C2CCCCC2)N1CCc1ccc(O)cc1 (centres undefined)	none (no result: MEX-5 binding, Bcl-xL primary, EBV gp42 inh, MCL1 BIM primary, GLD-1 RNA inh)
O=C(COC(=O)c1ccccc1C(=O)N1CCN(c2ccccc2)CC1)Nc1ccccc1	none
Cn1nccc1-c1ccc(C(=O)NCc2ccco2)c2occc12	none (no result: MEX-5 binding, Bcl-xL primary, EBV gp42 inh, MCL1 BIM primary, GLD-1 RNA inh)
COc1ccc(/C=N/NC(=O)c2nn(-c3ccccc3)c(=O)c3c(N)scc23)cc1	MCL1 BIM primary 41.0 | Bcl-xL conf inactive | MCL1 inh confirm inactive
Cc1ccccc1NC(=O)CSc1nnc(-c2ccco2)c(-c2ccco2)n1	MCL1 BIM primary 52.4 | Bcl-xL conf 35.0 | MCL1 inh confirm 86.2
O=C(N/N=C/c1ccncc1)c1cccc(S(=O)(=O)Nc2ccc(Cl)cc2)c1	MCL1 BIM primary 51.6 | Bcl-xL conf inactive | MCL1 inh confirm 73.6
O=c1[nH]c(Nc2ccccc2)cc2cc(Br)ccc12	none (no result: EBV gp42 inh)
O=S(=O)(c1cccc(-n2cnnn2)c1)N1CCOCC1	none
OCC(Cc1ccccc1)Nc1c2ccccc2nc2ccccc12 (centres undefined)	MCL1 BIM primary 40.1 | Bcl-xL conf inactive | MCL1 inh confirm inactive
N#C/C(=C\c1ccc(-c2ccc(F)cc2)o1)C(=O)Nc1nc(-c2cccs2)cs1	MCL1 BIM primary 41.4 | Bcl-xL conf 45.4 | MCL1 inh confirm 73.1
CCOC(=O)c1c(C)nc2c(c1-c1cc(OC)ccc1OC)C(=O)c1ccccc1-2	none
CC(=O)N[C@@H](Cc1c[nH]c2ccccc12)C(=O)NCCc1ccc(S(N)(=O)=O)cc1	none (no result: EBV gp42 inh)
CCc1nnc(NC(=O)c2cc(-c3ccco3)nc3ccccc23)s1	MCL1 BIM primary 51.2 | Bcl-xL conf 31.6 | MCL1 inh confirm 72.3
Nc1ccc(C(=O)N2CCN(S(=O)(=O)c3ccc4c(c3)OCCO4)CC2)cc1[N+](=O)[O-]	none (no result: EBV gp42 inh)
COc1ccc(C(CNC(=O)Nc2ccccc2)N2CCN(C)CC2)cc1 (centres undefined)	MCL1 BIM primary 46.3 (no result: EBV gp42 inh) | Bcl-xL conf inactive | MCL1 inh confirm inactive
Brc1cccc(C2Nc3cccc4cccc(c34)N2)c1	MCL1 BIM primary 44.2 (no result: EBV gp42 inh) | Bcl-xL conf inactive | MCL1 inh confirm inactive
O=C(NC(Cc1ccccc1)C(=O)O)/C(=C/c1ccco1)NC(=O)c1cccc(Br)c1 (centres undefined)	Bcl-xL primary 36.7, MCL1 BIM primary 50.7 | Bcl-xL conf inactive | MCL1 inh confirm inactive
Oc1ccccc1C1Nc2cccc3cccc(c23)N1	none
O=C(NNC(=O)c1ccc2ccccc2c1O)c1ccccc1Cl	MEX-5 binding -56
CSc1nsc(/C=C/Nc2ccc(O)cc2C)c1C#N	Bcl-xL primary 60.2, MCL1 BIM primary 49.0, GLD-1 RNA inh 70.6 | Bcl-xL conf 43.3 | MCL1 inh confirm inactive
CCCOc1ccc(N/C=C/C(=O)c2cc(OC)c(OC)c(OC)c2)cc1	none (no result: EBV gp42 inh)
CCCS(=O)(=O)NC(=O)C1(C)CCCN(C(=O)C(C)(C)Oc2ccc(Cl)cc2)C1 (centres undefined)	none (no result: MEX-5 binding, Bcl-xL primary, EBV gp42 inh, MCL1 BIM primary, GLD-1 RNA inh)
Cc1cccc(N=C2NC(=O)S/C2=C\c2ccco2)c1	Bcl-xL primary 35.0, MCL1 BIM primary 42.4 | Bcl-xL conf inactive | MCL1 inh confirm inactive
CC(=O)Oc1ccc2c(c1)Oc1cc(OC(C)=O)ccc1C21OC(=O)c2ccccc21	Bcl-xL primary 180.9, EBV gp42 inh 94.8, MCL1 BIM primary active, GLD-1 RNA inh 142.1 (no result: MEX-5 binding, eLon inh) | Bcl-xL conf 153.9 | MCL1 inh confirm 186.1
CS(=O)(=O)N1CCc2ccc(NC(=O)C3CCCO3)cc2C1 (centres undefined)	none (no result: EBV gp42 inh)
CC1CCN(C(=O)CCCC(=O)N2CCC(C)CC2)CC1	none (no result: EBV gp42 inh)
Cc1ccc(NC(=O)CN2C(=O)N/C(=C/c3cccn3-c3ccc(C(=O)O)cc3)C2=O)cc1	MCL1 BIM primary 79.1 (no result: MEX-5 binding) | Bcl-xL conf 41.3 | MCL1 inh confirm 85.1
Cc1ccc(C(=O)NCC(=O)NCC(=O)OCC(=O)c2ccc(Br)cc2)cc1	MCL1 BIM primary 54.0 | Bcl-xL conf inactive | MCL1 inh confirm inactive
OCCNNC(=S)NC1CC2C=CC1C2 (centres undefined)	none
Cc1cccc(C)c1NC(=O)CSc1nnc(-c2ccco2)c(-c2ccco2)n1	Bcl-xL primary 57.7, eLon inh 86.5, MCL1 BIM primary 95.8 | Bcl-xL conf inactive | MCL1 inh confirm inactive
Cc1ccc(C)n1-c1ccc(C(=O)O)cc1	MEX-5 binding -50.5, MCL1 BIM primary 44.7 (no result: eLon inh) | Bcl-xL conf inactive | MCL1 inh confirm 40.8
CC(=O)Oc1cc2c(c3ccccc13)CCC2=O	none (no result: MEX-5 binding, Bcl-xL primary, EBV gp42 inh, MCL1 BIM primary, GLD-1 RNA inh)
Cc1ccccc1NC(=O)CSc1n[nH]c(-c2ccco2)n1	none
COc1ccc(S(=O)(=O)N(CC(C)C)C2CCS(=O)(=O)C2)cc1OC (centres undefined)	none (no result: EBV gp42 inh)
COc1cc(/C=C2\SC(N3CCC(C)CC3)=NC2=O)ccc1O	none (no result: EBV gp42 inh)
Cc1ccc(SCCNC(=O)/C=C/c2ccc(Cl)cc2)cc1	MCL1 BIM primary 53.9 | Bcl-xL conf inactive | MCL1 inh confirm inactive
